Reference: PubChem BioAssay (NCI)
The panel holds about 83,000 compounds, 20% with a hit somewhere; the sample as a whole holds those more often.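 Each cell line was grown in a 96-well plate and treated with one concentration of compound for 48 hours. Values below 10 were considered active.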 Activity calls are given as the source filed them.

Test system: SK-MEL-28 melanoma
Assay: NCI-60 one-dose screen, 48 h (100 = growth as untreated, 0 = no growth, -100 = all killed)
Settings: 10 µM unless noted

**Q.** CC(CO)(CO)C(=O)O was tested. Which growth did it give?
**A.** 110% (inactive)

**Q.** With O=C(O)Cc1cccc2ccccc12 as the molecule, how does the growth read?
**A.** 121% (inactive)

**Q.** O=c1[nH]c(=O)c2cc(Cl)cc(Cl)c2[nH]1 was tested. Which growth did it give?
**A.** 124% (inactive)

**Q.** C=CCC(OC(C)=O)c1ccc(OC)c(OC)c1 (centres undefined) was tested. Which growth did it give?
**A.** 132% (inactive)

**Q.** With C=CCC(OC(C)=O)c1ccc(C(C)C)cc1 (centres undefined) as the molecule, how does the growth read?
**A.** 120% (inactive)

**Q.** How did the growth turn out when COC(=O)Cc1cc(COC(C)=O)ccc1C was run?
**A.** 113% (inactive)

**Q.** How did the growth turn out when CCCCCCCCCCCCCCCCCC(=O)NCCNC(=O)CCCCCCCCCCCCCCCCC was run?
**A.** 105% (inactive)

**Q.** With CC(=O)c1cccc(N(C)S(=O)(=O)c2ccc(C)cc2)c1 as the molecule, how does the growth read?
**A.** 93.6% (inactive)

**Q.** Which growth does the source give for N#CC1(O)CCCCC1 here?
**A.** 109% (inactive)

**Q.** With CC(=O)OC(C)c1cccc(C#N)c1 (centres undefined) as the molecule, how does the growth read?
**A.** 114% (inactive)

**Q.** Which growth does the source give for CCN(C(C)=O)c1ccc([N+](=O)[O-])cc1 here?
**A.** 106% (inactive)

**Q.** With CC(C)=CCC[C@@H](C)[C@H]1CC[C@@]2(C)C3=C(CC[C@]12C)[C@@]1(C)CC[C@H](O)C(C)(C)[C@@H]1CC3 as the molecule, how does the growth read?
**A.** 104% (inactive)

**Q.** CCOc1ccc(C(=O)NCC(C)C)cc1 was tested. Which growth did it give?
**A.** 106% (inactive)

**Q.** Which growth does the source give for CCOC(=O)C(C#N)=C1CCN(C)CC1 here?
**A.** 134% (inactive)

**Q.** Which growth does the source give for CCOC(C=O)OCC here?
**A.** 116% (inactive)

**Q.** For Cc1nc(O)cc(=O)[nH]1, which growth is on record?
**A.** 110% (inactive)

**Q.** COC1OC(C(O)C(O)CO)C(O)C(O)C1O (centres undefined) was tested. Which growth did it give?
**A.** 101% (inactive)

**Q.** Which growth does the source give for O=C(Nc1ccccc1)c1ccco1 here?
**A.** 105% (inactive)

**Q.** For NC(=O)OCCO, which growth is on record?
**A.** 113% (inactive)

**Q.** With CC(=O)c1ccc(C)cc1 as the molecule, how does the growth read?
**A.** 104% (inactive)

**Q.** For O=C(CC(CC(=O)c1ccccc1)c1ccccn1)c1ccccc1, which growth is on record?
**A.** 110% (inactive)

**Q.** How did the growth turn out when ON1CCCC1 was run?
**A.** 106% (inactive)

**Q.** CC(=O)c1cccc(NS(=O)(=O)c2ccc(C)cc2)c1 was tested. Which growth did it give?
**A.** 78.5% (inactive)

**Q.** How did the growth turn out when CC(=O)NC(CCc1ccc(Cl)c(Cl)c1)c1cccc(O)c(=O)c1 (centres undefined) was run?
**A.** 19.5% (inactive)

**Q.** How did the growth turn out when O=S(=O)(OCCOS(=O)(=O)c1ccccc1)c1ccccc1 was run?
**A.** 112% (inactive)

**Q.** For Cc1cccc2ccccc12, which growth is on record?
**A.** 98.2% (inactive)

**Q.** O=C(OC1CCCC1)c1ccccc1Cl was tested. Which growth did it give?
**A.** 107% (inactive)

**Q.** With N#CCCN1C(=O)CCC1C(=O)O (centres undefined) as the molecule, how does the growth read?
**A.** 124% (inactive)

**Q.** How did the growth turn out when CCOC(=O)C(CCC#N)(CCC#N)C(=O)OCC was run?
**A.** 107% (inactive)

**Q.** Which growth does the source give for Cc1ccc(OC(=O)c2ccccc2)cc1 here?
**A.** 120% (inactive)

**Q.** How did the growth turn out when O=C1NC(=O)C(c2ccccc2)O1 (centres undefined) was run?
**A.** 109% (inactive)

**Q.** Which growth does the source give for O=C(CCl)Oc1ccc([N+](=O)[O-])cc1 here?
**A.** 114% (inactive)

**Q.** For CCCCNC(=O)c1ccc(OCC)cc1, which growth is on record?
**A.** 101% (inactive)

**Q.** How did the growth turn out when CC(CCC#N)(CCC#N)C(=O)c1ccccc1 was run?
**A.** 119% (inactive)

**Q.** With O=[N+]([O-])c1c(Cl)ncnc1Cl as the molecule, how does the growth read?
**A.** 105% (inactive)

**Q.** Cc1ccc(S(=O)(=O)CCCl)cc1 was tested. Which growth did it give?
**A.** 115% (inactive)

**Q.** Cc1ccc(NC(=O)c2ccccc2Cl)cc1 was tested. Which growth did it give?
**A.** 108% (inactive)

Test system: SK-MEL-2 melanoma
Assay: as above
Settings: 10 µM unless noted

**Q.** With CC(CO)(CO)C(=O)O as the molecule, how does the growth read?
**A.** 108% (inactive)

**Q.** How did the growth turn out when CCCCCCCCCCCCCCCCCC(=O)NCCNC(=O)CCCCCCCCCCCCCCCCC was run?
**A.** 90.2% (inactive)

**Q.** How did the growth turn out when CC(=O)c1cccc(N(C)S(=O)(=O)c2ccc(C)cc2)c1 was run?
**A.** 94.2% (inactive)

**Q.** With CC(=O)OC(C)c1cccc(C#N)c1 (centres undefined) as the molecule, how does the growth read?
**A.** 110% (inactive)

**Q.** For CCN(C(C)=O)c1ccc([N+](=O)[O-])cc1, which growth is on record?
**A.** 107% (inactive)

**Q.** Which growth does the source give for CC(C)=CCC[C@@H](C)[C@H]1CC[C@@]2(C)C3=C(CC[C@]12C)[C@@]1(C)CC[C@H](O)C(C)(C)[C@@H]1CC3 here?
**A.** 118% (inactive)

**Q.** With CCOC(C=O)OCC as the molecule, how does the growth read?
**A.** 102% (inactive)

**Q.** With COC1OC(C(O)C(O)CO)C(O)C(O)C1O (centres undefined) as the molecule, how does the growth read?
**A.** 99.5% (inactive)

**Q.** How did the growth turn out when O=C(Nc1ccccc1)c1ccco1 was run?
**A.** 99.1% (inactive)

**Q.** With NC(=O)OCCO as the molecule, how does the growth read?
**A.** 100% (inactive)

**Q.** For O=C(CC(CC(=O)c1ccccc1)c1ccccn1)c1ccccc1, which growth is on record?
**A.** 106% (inactive)

**Q.** How did the growth turn out when ON1CCCC1 was run?
**A.** 106% (inactive)

**Q.** For CC(=O)c1cccc(NS(=O)(=O)c2ccc(C)cc2)c1, which growth is on record?
**A.** 77.9% (inactive)

**Q.** For CC(=O)NC(CCc1ccc(Cl)c(Cl)c1)c1cccc(O)c(=O)c1 (centres undefined), which growth is on record?
**A.** 17.8% (inactive)

**Q.** For O=S(=O)(OCCOS(=O)(=O)c1ccccc1)c1ccccc1, which growth is on record?
**A.** 103% (inactive)

**Q.** For Cc1cccc2ccccc12, which growth is on record?
**A.** 106% (inactive)

**Q.** With CCOC(=O)C(CCC#N)(CCC#N)C(=O)OCC as the molecule, how does the growth read?
**A.** 112% (inactive)

**Q.** How did the growth turn out when O=C1NC(=O)C(c2ccccc2)O1 (centres undefined) was run?
**A.** 90.1% (inactive)

**Q.** For O=[N+]([O-])c1c(Cl)ncnc1Cl, which growth is on record?
**A.** 110% (inactive)

Test system: EKVX NSCLC
Assay: as above
Settings: 10 µM unless noted

**Q.** O=C(O)Cc1cccc2ccccc12 was tested. Which growth did it give?
**A.** 101% (inactive)

**Q.** How did the growth turn out when O=c1[nH]c(=O)c2cc(Cl)cc(Cl)c2[nH]1 was run?
**A.** 92.7% (inactive)

**Q.** With C=CCC(OC(C)=O)c1ccc(OC)c(OC)c1 (centres undefined) as the molecule, how does the growth read?
**A.** 107% (inactive)

**Q.** For C=CCC(OC(C)=O)c1ccc(C(C)C)cc1 (centres undefined), which growth is on record?
**A.** 113% (inactive)

**Q.** With COC(=O)Cc1cc(COC(C)=O)ccc1C as the molecule, how does the growth read?
**A.** 119% (inactive)

**Q.** N#CC1(O)CCCCC1 was tested. Which growth did it give?
**A.** 101% (inactive)

**Q.** Which growth does the source give for CCOc1ccc(C(=O)NCC(C)C)cc1 here?
**A.** 106% (inactive)

**Q.** Which growth does the source give for CCOC(=O)C(C#N)=C1CCN(C)CC1 here?
**A.** 112% (inactive)

**Q.** How did the growth turn out when Cc1nc(O)cc(=O)[nH]1 was run?
**A.** 108% (inactive)

**Q.** Which growth does the source give for CC(=O)c1ccc(C)cc1 here?
**A.** 98.5% (inactive)

**Q.** O=C(OC1CCCC1)c1ccccc1Cl was tested. Which growth did it give?
**A.** 111% (inactive)

**Q.** N#CCCN1C(=O)CCC1C(=O)O (centres undefined) was tested. Which growth did it give?
**A.** 112% (inactive)

**Q.** With Cc1ccc(OC(=O)c2ccccc2)cc1 as the molecule, how does the growth read?
**A.** 122% (inactive)

**Q.** For O=C(CCl)Oc1ccc([N+](=O)[O-])cc1, which growth is on record?
**A.** 112% (inactive)

**Q.** Which growth does the source give for CCCCNC(=O)c1ccc(OCC)cc1 here?
**A.** 103% (inactive)

**Q.** For CC(CCC#N)(CCC#N)C(=O)c1ccccc1, which growth is on record?
**A.** 115% (inactive)

**Q.** Cc1ccc(S(=O)(=O)CCCl)cc1 was tested. Which growth did it give?
**A.** 97.6% (inactive)

**Q.** Which growth does the source give for Cc1ccc(NC(=O)c2ccccc2Cl)cc1 here?
**A.** 105% (inactive)
